# In PubChem BioAssay (NCATS):
# “And” between values parts separate entries of the source, which are not always exact repeats. Equal entries are not always repeated. Results filed as inconclusive are left out. Values without a mark were called inactive. The source made the active and inactive calls. Calls come from the whole dose curve; as a rule, active = well fitted cell-killing curve with a large enough effect; inconclusive = small, poorly fitted or top-dose-only effect, or effect the other way; inactive = flat fitted curve, though single readings scatter.
# Experiment: qHTS assay for cell viability of HEK293 cells (AID 743288); note: nearly all actives have a fitted effect of over 50% in size
# Conditions: ATP luminescence (CellTiter-Glo), 18 h, stronger effect = lower value
# How it was run: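 Parental HEK293 cells, 2,000 per well, preincubated at least 5 h at 37 C, then exposed to compounds in DMSO for 18 h at 37 C. Viability by CellTiter-Glo ATP luminescence after 30 min at room temperature.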
# % is set by controls: 0 for no effect and ±100 for the full control effect.
row,Structure (SMILES),max response
1,CC1(C)C(C=C(Cl)Cl)C1C(=O)OCc1cccc(Oc2ccccc2)c1 (stereo unspecified),-9.26% [middle of 4 runs]
2,CCCCCCCC(=O)O,-4.48% and -6.78%
3,CC(C)=O,-4.51%
4,CC1=C(/C=C/C(C)=C/C=C/C(C)=C/CO)C(C)(C)CCC1,-9.33% and -12.3%
5,CC(C)(C)NC(=O)[C@@H]1C[C@@H]2CCCC[C@@H]2CN1C[C@@H](O)[C@H](Cc1ccccc1)NC(=O)[C@H](CC(N)=O)NC(=O)c1ccc2ccccc2n1,-26%
6,CC(O)CO (stereo unspecified),4.22% and 2.43%

# Experiment: qHTS assay for cell viability of the p53RE-bla HCT-116 cell line (AID 743292); note: nearly all actives have a fitted effect of over 55% in size
# Conditions: p53RE-bla HCT-116 viability, ATP luminescence, 16 h; series mostly up to 95 µM
# How it was run: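 ATP-based luminescence, 16 h compound exposure at 37 C, p53RE-bla HCT-116 cells at 4,000/well.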
row,Structure (SMILES),outcome
1,CC1(C)C(C=C(Cl)Cl)C1C(=O)OCc1cccc(Oc2ccccc2)c1 (stereo unspecified),inactive
2,CCCCCCCC(=O)O,inactive
3,CC(C)=O,inactive
4,CC1=C(/C=C/C(C)=C/C=C/C(C)=C/CO)C(C)(C)CCC1,inactive
5,CC(O)CO (stereo unspecified),inactive
